Experimental data published in ChEMBL document CHEMBL3988442, “University of Dundee, Small-Polar-MMV Screening Library” (2021).
Hit rate of the full screen: of about 38,000 compounds, about 1,200 (3.2%) showed an effect of 50% or more. The median lay at about -58%. Many of the other results were omitted from the sample, so strong results are more common in it than they were.

Each compound was assayed on Plasmodium falciparum (assay: Calibr Malaria Delayed Death Assay SOP). Conditions: concentration 4.99e-06 (unit not given; other assays of the set use mol/L).
Type: functional, organism-based
Set-up: scale not given: in the data most compounds retested in dose-response had high values

Row | Compound | Percent Effect
1 | Cc1ccccc1N1CCN(CCS(=O)(=O)c2ccc(Br)cc2)CC1 | -132.7%
2 | c1cc(CNCC2CNc3ccnn3C2)cc(N2CCOCC2)n1 (stereo unspecified) | -156.8%
3 | CC(C)(C)n1cc(C2=CCN(CCc3ccccc3)CC2)cn1 | 67.25%
4 | FC1(F)CCN(Cc2cccnc2)CC12CCN(c1ccccc1)C2.O=C(O)C(F)(F)F.O=C(O)C(F)(F)F.O=C(O)C(F)(F)F (stereo unspecified) | 84.58%
5 | Cc1cccc2c(CCNC(=O)NCCC[S+](C)[O-])c[nH]c12 (stereo unspecified) | -83.64%
6 | Cc1cc(S(C)(=O)=O)c(C)c(S(=O)(=O)N2CCCCCC2)c1 | -98.91%
7 | CCc1cc(N2CCC(NCCc3ccccc3F)CC2)nc(C)n1 | -10.81%
8 | CC(C)NC(=O)C1CCN(C(C)C(=O)N2CCc3sccc3C2)CC1 (stereo unspecified) | -19.38%
9 | CN1CCN(C[C@@H]2OC[C@H]3CN(Cc4cccc(F)c4)CC[C@H]32)CC1.O=C(O)C(F)(F)F.O=C(O)C(F)(F)F.O=C(O)C(F)(F)F | 17.46%
10 | Cc1noc(C)c1CCCNc1cnccn1 | -49.46%
11 | Cc1nc(C2CCNCC2)cc(N2CCOc3ccccc3C2)n1 | 46.26%
12 | FC1(F)CCNCC12CCN(c1ccccn1)C2 (stereo unspecified) | 56.42%
13 | Cn1ccnc1CN1CCC(F)(F)C2(CCN(c3cccnc3)C2)C1.O=C(O)C(F)(F)F.O=C(O)C(F)(F)F (stereo unspecified) | 58.45%
14 | NCC(=O)N1CCCCC1c1ccc(F)cc1 (stereo unspecified) | 85.19%
15 | CN(C)CCN(C)C(=O)Cc1ccc2c(c1)OCCO2.O=C(O)CC(O)(CC(=O)O)C(=O)O | -18.25%
16 | Cc1cc(CS(=O)(=O)NC2CCCCC2)on1 | -56.68%
17 | O=C(NCc1cccnc1N1CCCC(O)C1)c1ccsc1 (stereo unspecified) | -31.1%
18 | COc1ccc(C)cc1CC(=O)N1CC[C@@]2(CCCO2)[C@@H](O)C1 | -95.97%
19 | CNC(=O)CN(C(=O)c1ccc(SC)o1)c1cccc(F)c1 | -133.7%
20 | O=C(CC1CCCO1)NCCCC(=O)Nc1ccc(Cl)cc1 (stereo unspecified) | -29.37%
21 | COCc1cc(N2CCOC(c3ccc(Cl)cc3)C2)ncn1 (stereo unspecified) | 9.167%
22 | Cc1[nH]c2c(F)cccc2c1CC(=O)NC1CCCCNC1=O (stereo unspecified) | -28.67%
23 | c1ccc(-c2nc3c(c(NCc4n[nH]c5c4CCC5)n2)CCNC3)cc1 | 89.28%
24 | COc1ccc(F)c(-c2cc(C)nc(N)n2)c1 | -22.79%
25 | COc1ccc2c(ccn2CC(=O)NC[C@@H]2CCCN3CCCC[C@H]23)c1 | -61.04%
26 | Cc1nc(CN2CCC23CCN(Cc2ccco2)CC3)cs1 | -38.18%
